According to PubChem BioAssay AID652058 (Broad Institute, 2013):
In all, about 1,200 compounds went through this assay and about 870 (72%) were called active. About 3% were inconclusive and are not listed.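 The calls were made as follows: active = every test run fits a falling curve whose half-maximal concentration is at most twice the top valid dose; inconclusive = runs disagree, or flat 30 to 70% inhibition, or poor fit; inactive = every run inactive: flat, rising or weaker potency.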 So high a share suggests a set chosen from earlier hits. Only a sample is shown. Entries with a potency or affinity are not part of this list.

Assay: ZM109 Env clade C HIV-1 fusion inhibitors, dose response, HeLa effector, CEM target cells, luciferase, cherry-pick (AID 652058);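 also: 0% = neutral control wells and -100% = maraviroc 300 nM wells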
Settings: HeLa Env/CEM cell fusion, 16-24 h; series mostly up to 35 µM

Activity change, negative = inhibition, inactive:
Cc1cc(C)c(CN2CCN(C(=O)Cn3ccc(NC(=O)OCc4ccccc4)nc3=O)CC2)c(C)c1, CC(c1nc2ccccc2c(=O)[nH]1)N(C)CCOc1ccc(Cl)cc1 (configuration not stated), CNC[C@@H]1Oc2ccc(NS(C)(=O)=O)cc2CC(=O)N([C@H](C)CO)C[C@H]1C, C[C@H]1CN([C@@H](C)CO)C(=O)c2cccc(NC(=O)Nc3ccc(C(F)(F)F)cc3)c2O[C@H]1CN(C)S(=O)(=O)c1ccccc1, COCC(=O)N(C)C[C@H]1Oc2ncc(Br)cc2C(=O)N([C@H](C)CO)C[C@H]1C, O=C(c1cc(COc2cccc(C(F)(F)F)c2)on1)N1CCC(c2ccncc2)CC1, Clc1ccc(-c2noc(CSc3nnc(-c4ccncc4)n3-c3ccccc3)n2)cc1, CC1=C(C(=O)OCc2ccc3c(c2)OCO3)C(c2ccc(F)cc2)NC(=O)N1 (configuration not stated), Cc1nn(C)c(Cl)c1NC(=O)OCc1ccc(Cl)cc1Cl, CCNC(=O)C[C@H]1CC[C@@H]2[C@@H](COc3ccc(NC(=O)Cc4cccs4)cc3C(=O)N2C)O1, Cc1nn(C)cc1NC(=O)C[C@H]1CC[C@@H]2[C@@H](COc3ccc(NC(=O)C4CCC4)cc3C(=O)N2C)O1, CCNC(=O)C[C@@H]1CC[C@@H]2[C@@H](COc3ccc(NC(=O)Cc4cccs4)cc3C(=O)N2C)O1, CCNC(=O)Nc1ccc2c(c1)C(=O)N(C)[C@@H]1CC[C@@H](CC(=O)NCC3CCCCC3)O[C@@H]1CO2, CN(C)CCCNC(=O)[C@H]1[C@H](CO)[C@H]2Cn3c(ccc(C4=CCCC4)c3=O)[C@H]2N1CCC(F)(F)F, CNC[C@H]1Oc2c(NC(=O)Nc3ccc4c(c3)OCO4)cccc2C(=O)N([C@H](C)CO)C[C@@H]1C, C[C@H](CO)N1C[C@H](C)[C@H](CN(C)Cc2ccccc2)Oc2c(NC(=O)Nc3ccc4c(c3)OCO4)cccc2C1=O, C#CCn1c(=O)c2c(ncn2C)n(C)c1=O, COc1cccc(CNC(=O)C[C@@H]2C=C[C@H](NC(=O)C3CCC3)[C@H](CO)O2)c1, Cc1ccc(-c2ccc3c(c2)O[C@H](CN(C)Cc2cccnc2)[C@@H](C)CN([C@H](C)CO)S3(=O)=O)cc1, Cc1ccc(-c2ccc3c(c2)O[C@@H](CN(C)Cc2cccnc2)[C@H](C)CN([C@H](C)CO)S3(=O)=O)cc1, Cc1cc(C)c(CN2CCN(C(=O)Cn3cnc4c(NCc5ccccc5)ncnc43)CC2)c(C)c1, N#Cc1ccc(CN2CCN(C(=O)CNC(=O)Cc3cccc4ccccc34)CC2)cc1, CSc1ncccc1C(=O)OCC(=O)Nc1ccc(C)c(S(=O)(=O)N2CCOCC2)c1, Nc1ccc(S(=O)(=O)c2ccc(N3CCOCC3)c(N)c2)cc1, O=C(OCCOc1cccc(Cl)c1)c1cc(S(=O)(=O)N2CCCCC2)ccc1N1CCOCC1, C[C@H]1NC(=O)[C@@]2(C)[C@H](c3ccccc3)[C@H]3COc4ccccc4[C@@H]3N2C1=O, COc1cc2c(cc1OC)C(=O)N1[C@H]3c4cc(Cl)ccc4OC[C@@H]3[C@H](c3ccccc3)[C@]1(C)C(=O)N2, COc1ccc(-c2nn(C)c(=O)c3ccccc23)cc1NC(=O)COc1ccccc1, COc1ccc(OCC(=O)Nc2cc(-c3nn(C)c(=O)c4ccccc34)ccc2OC)cc1, Cc1ccc(-c2ccc3c(c2)O[C@@H](CN(C)C(=O)C2CCCCC2)[C@H](C)CN([C@H](C)CO)S3(=O)=O)cc1, C[C@H](CO)N1C[C@H](C)[C@H](CN(C)Cc2ccccc2F)Oc2cc(C3=CCCC3)ccc2S1(=O)=O, Cc1ccc(-c2ccc3c(c2)O[C@@H](CN(C)Cc2ccncc2)[C@H](C)CN([C@H](C)CO)S3(=O)=O)cc1, Cc1ccc(-c2ccc3c(c2)O[C@H](CN(C)Cc2ccncc2)[C@@H](C)CN([C@@H](C)CO)S3(=O)=O)cc1, O=C(c1cccc(S(=O)(=O)N2CCN(c3ccccc3)CC2)c1)N1CCCC(C(F)(F)F)C1 (configuration not stated), Cc1ccccc1S(=O)(=O)NC(=O)C1(C)CCN1C(=O)CCc1ccc(Cl)cc1Cl (configuration not stated), N#Cc1ccc(CSc2nnc(COc3ccccc3)n2-c2ccccc2)cc1, COC(=O)[C@@]1(Cc2ccc(F)cc2)[C@H]2c3cc(C(=O)N(C)C)n(CCO)c3C[C@H]2CN1C(=O)c1ccccc1, CC(NC(=O)c1ccccc1NC(=O)CN1CCc2ccccc2C1)c1ccccc1 (configuration not stated), Cc1ccc(-n2nnnc2SCn2nnc3ccccc3c2=O)c(C)c1, Cc1cccc(N2CCN(C(=O)CCCSc3nc4ccccc4[nH]3)CC2)c1C, O=C(NCc1cccnc1)c1c[nH]c2cc3c(cc2c1=O)OCCO3, N#C[C@H]1[C@@H](c2ccccc2/C=C/c2ccccc2)[C@@H](CO)N1S(=O)(=O)c1cccc(F)c1, Cc1ccc(CSCCNC(=O)c2ccc(Cl)c(S(=O)(=O)N3CCOCC3)c2)cc1, Cc1nc2sc(C(c3ccco3)N3CCC(Cc4ccccc4)CC3)c(O)n2n1 (configuration not stated), C[C@H]1CN([C@@H](C)CO)C(=O)Cc2cc(N(C)C)ccc2O[C@H]1CN(C)CC1CC1, COCCCNC(=O)c1sc2ncnc(N3CCc4ccccc4C3)c2c1C, CC(C)(C)OC(=O)N1CCc2onc(-c3ccc(Br)cc3)c2C1=O, COc1ccc(Nc2ncc(C(=O)N3CCN(c4ccc(F)cc4)CC3)c3ccccc23)cc1, c1coc(CNc2c3c(nc4ccccc24)CCC3)c1, Cc1ccc(NS(=O)(=O)c2cc(C(=O)N(C)C3CCN(C)CC3)ccc2Cl)cc1Cl, Cc1cc(Cl)c(S(=O)(=O)N2CCCC2)cc1OCC(=O)NC1CCCCC1, C=CCOc1c(Br)cc(CNc2ccc(NC(=O)C(C)C)c(OC)c2)cc1OC, Cc1noc(C)c1NC(=O)N(C)C[C@H]1OCCCC[C@H](C)Oc2ccc(NC(=O)c3ccccc3)cc2C(=O)N([C@H](C)CO)C[C@@H]1C, O=C(c1ccc(Cl)cc1)N1CCCCC(Sc2nnc(-c3ccc4c(c3)OCO4)o2)C1=O (configuration not stated), O=C(C[C@H]1C[C@H]2c3cc(NC(=O)Cc4ccncc4)ccc3O[C@H]2[C@@H](CO)O1)NCc1ccncc1, COc1cccc(S(=O)(=O)N[C@H]2CC[C@H](CC(=O)NCc3ccncc3)O[C@@H]2CO)c1, Cn1c(-c2ccc(Cl)cc2)ccc(C#N)c1=O, Cc1onc(-c2ccccc2)c1C(=O)OCCOc1cccc(Cl)c1, Cn1cccc1C(=O)OCC(=O)NCCc1ccc(S(N)(=O)=O)cc1, Cn1c(=O)c2c(nc(NCCc3ccccc3)n2Cc2ccccc2)n(C)c1=O, COc1ccc(S(=O)(=O)N2CCCCC2)cc1NC(=O)CCCOc1ccc(C)cc1, CCOC(=O)CN1CCCc2nc(C)c(C)cc21, COCc1[nH]nc2c1C(c1ccc(F)cc1)N(Cc1ccccc1)C2=O (configuration not stated), CC(=O)Nc1ccc(C(=O)OCC(=O)NC(=O)NCc2ccccc2)cc1, CCN(CC)S(=O)(=O)c1cccc(NC(=O)c2ccc(-n3nc(C)cc3C)cc2)c1, CCN(CC)S(=O)(=O)c1ccc(NC(=O)Nc2cccc(C(F)(F)F)c2)cc1, CC(C)(C)c1ccc(-n2ncc3c2CCCC3NC(=O)CN2CCCC2=O)cc1 (configuration not stated), C[C@H](CO)N1C[C@H](C)[C@H](CN(C)S(=O)(=O)c2ccccc2)Oc2cc(Br)ccc2S1(=O)=O, CC(C)(C)c1ccc(OCCC(=O)Nc2cccc(S(=O)(=O)N3CCOCC3)c2)cc1, CCc1nc(N2CCCCC2)c2oc3ccccc3c2n1, CCc1nc(N2CCCCC2C)c2oc3ccccc3c2n1 (configuration not stated), O=C1c2cccc(OCc3ccc(F)cc3)c2CCN1Cc1ccccc1, NC(=S)c1ccc(OCCCc2ccccc2)cc1 111% [at 8 µM], Nc1nc2c(ncn2[C@@H]2O[C@H](C(=O)NCC(c3ccccc3)c3ccccc3)[C@@H](O)[C@H]2O)c(=O)[nH]1, Nc1ncn([C@H]2C[C@H](O)[C@@H](CO)O2)c(=O)n1, O=S(=O)(NC1CC1)c1ccc(S(=O)(=O)N2CCCc3ccccc32)cc1, O=C(Cn1ncc2c(=O)oc3ccccc3c21)N1CCC(N2CCCCC2)CC1, O=C(NCCc1ccccc1)c1ccc2c(c1)OCCO2, O=C(CCNC(=O)c1ccc(Br)cc1)NNC(=O)COc1ccccc1F, CC(=O)c1c(C)[nH]c(C(=O)OCCCCN2C(=O)c3ccccc3C2=O)c1C, CC(C)C#Cc1ccc2c(c1)O[C@@H](CN(C)C(=O)C1CCCCC1)[C@H](C)CN([C@H](C)CO)S2(=O)=O, COc1ccc(-c2ccc3c(c2)[C@@H]2[C@@H](CCN2C(=O)NC2CCCC2)[C@H](CO)N3C)cc1, N#CCSc1nnc(-c2sc3ccccc3c2Cl)o1, C[C@@H]1CN([C@H](C)CO)S(=O)(=O)c2ccc(-c3ccccc3)cc2O[C@@H]1CN(C)Cc1ccccc1, CCOc1ccc(NC2c3ccccc3C(=O)N2Cc2ccco2)cc1 (configuration not stated), Cc1ccc(S(=O)(=O)N(C)C[C@H]2Oc3ccc(NC(=O)Nc4cccc5ccccc45)cc3C(=O)N([C@H](C)CO)C[C@@H]2C)cc1, C[C@@H]1CN([C@H](C)CO)C(=O)c2cc(NC(=O)Nc3ccccc3)ccc2O[C@@H]1CN(C)S(=O)(=O)c1ccccc1
